The text below walks through data of PubChem BioAssay (EPA / NIEHS).

Active and inactive are the calls of the source. The calls were made as follows: active = hit-call score of the fitted dose curve at least 0.9, where 1 is the maximum; inactive = score below 0.9.

The nature of the experiment: Tanguay_ZF_120hpf_EDEM: Oregon State University Tanguay Lab 120 Hour Post-fertilization zebrafish Assay for Edema Malformation (AID 2284400). As for the experimental part:
Tanguay_ZF_120hpf is a whole embryo, multiplexed endpoint assay using zebrafish larvae exposed for 120 hours post fertilization on a 96-well plate.Tanguay_ZF_120hpf_EDEM is one of one assay component(s) measured or calculated from the Tanguay_ZF_120hpf assay. It is designed to make measurements of zebrafish development as detected with brightfield microscopy of developing zebrafish embryos.Data from the assay component Tanguay_ZF_120hpf_EDEM was analyzed into 1 assay endpoints. This assay endpoint, Tanguay_ZF_120hpf_EDEM, was analyzed in the positive analysis fitting direction relative to DMSO as the negative control and baseline of activity. Using a type of morphology reporter, gain-of-signal activity can be used to understand changes in developmentals as they relate to the whole embryo. To generalize the intended target to other relatable targets, this assay endpoint is annotated to the zebrafish development intended target family, where the subfamily is embryonic edema.
Zebrafish husbandry: Tropical 5D wild-type adult zebrafish were housed in at an approximate density of 1000 per 100 gallon tank at the Sinnhuber Aquatic Research Laboratory, Oregon State University, Corvallis, OR. Each tank was kept at standard laboratory conditions of 28C on a 14-h light/10-h dark photoperiod in fish water consisting of reverse osmosis water supplemented with a commercially available salt (Instant Ocean). Spawning funnels were placed into the tanks the night prior, and embryos were collected and staged. To increase bioavailability, the chorion was enzymatically removed using pronase (63.6mg/ml, >/= 3.5U/mg, Sigma-Aldrich: P5147) at 4 hours post fertilization (hpf) using a custom automated dechorionator.Chemical exposures: Six hpf dechorionated embryos were placed 1 embryo per well in a 96-well plate prefilled with 90 ul of EM using automated embryo placement systems (AEPS). Ten microliters of each row of dilution plate 2 was added to 2 exposure plates. The final DMSO concentration used was 0.64% (vol/vol). Thirty-two embryos were also exposed to 5uM trimethyltin chloride (positive control). Plates were sealed to prevent evaporation and foil covered to reduce light exposure and kept in a 28C incubator. Embryos were statically exposed until 120 hpf. At 24 hpf, embryos were assessed for photomotor response using a custom photomotor response analysis tool (PRAT) and for developmental toxicity endpoints (MO24: mortality at 24 hpf, DP: developmental progression, SM: spontaneous movement, and NC: notochord distortion). At 120 hpf, locomotor activity was measured using Viewpoint Zebralab and assessed for 13 endpoints. Zebrafish acquisition and analysis program (ZAAP), a custom program designed to inventory, acquire, and manage zebrafish data, was used to collect developmental endpoints as either present or absent (i.e., binary responses were recorded). If mortality occurred for an embryo (at either 24 or 120 hpf), the non-mortality endpoints were not measured.
As to `OCC(F)(F)C(F)(F)C(F)(F)F`, the molecule was called inactive.
With `O=C(CC(=O)C(F)(F)C(F)(F)F)C(F)(F)F` the entry was “inactive”.
Regarding `O=C(O)C(F)(F)C(F)(F)C(F)(F)C(F)(F)C(F)(F)C(F)(F)C(F)(F)C(F)(F)C(F)(F)C(F)(F)C(F)(F)C(F)(F)C(F)(F)F`, the molecule was called inactive.
`O=C(O)C=C(C(F)(F)F)C(F)(F)F`: the call was inactive.
With `OCC(F)(F)C(F)(F)C(F)(F)C(F)F` the entry was “inactive”; with `OCC(F)(F)C(F)(F)C(F)(F)C(F)(F)C(F)(F)C(F)(F)F`, “inactive”; with `FC1CC(F)(F)C(F)(F)C1(F)F` (stereo not given), “inactive”.
With `O=S(=O)(OCC(F)F)C(F)(F)F`, the molecule was called inactive.
As to `O=C(O)C(F)(OC(F)(F)C(F)(OC(F)(F)C(F)(F)C(F)(F)F)C(F)(F)F)C(F)(F)F` (stereo not given), the outcome was inactive.
Regarding `C=CC(=O)OCC(F)(F)C(F)(F)C(F)(F)C(F)(F)C(F)(F)C(F)(F)C(F)(F)F`, the outcome was inactive.
For the molecule `OCCCC(F)(F)C(F)(F)C(F)(F)F`, the molecule was called inactive.
`FC(F)(F)C(F)(F)C(F)(F)CI`: the result was inactive.
The entry for `O=C(O)C(F)(OC(F)(F)C(F)(OC(F)(F)C(F)(OC(F)(F)C(F)(F)C(F)(F)F)C(F)(F)F)C(F)(F)F)C(F)(F)F` (stereo not given) is “inactive”; for `O=C(O)C(F)(F)C(F)(F)F` it is “inactive”; for `O=C(O)C(F)(F)C(F)(F)C(F)(F)F` it is “inactive”.
In the case of `C=CC(=O)OCC(F)(F)C(F)(F)C(F)(F)C(F)(F)COC(=O)C=C`, the molecule was called inactive.
`CCCCCCCCC(F)(F)C(F)(F)C(F)(F)C(F)(F)C(F)(F)C(F)(F)F`: the outcome was inactive.
Turning to `FC(F)(F)C(F)(F)C(F)(F)C(F)(F)C(F)(F)C(F)(F)C(F)(F)C(F)(F)CCS`, the molecule was classed as inactive.
As for `FC(F)(F)C(F)(F)C(F)(F)C(F)(F)C(F)(F)C(F)(F)C(F)(F)C(F)(F)F`, the call was inactive.
For `O=C(O)C(F)(F)C(F)(F)C(F)F`, the molecule was classed as inactive.
With `C=CC(F)(F)C(F)(F)C(F)(F)C(F)(F)C(F)(F)C(F)(F)C(F)(F)C(F)(F)C=C`, the outcome was inactive.
With `NC(=O)C(F)(F)C(F)(F)C(F)(F)C(F)(F)F` the entry was “inactive”; with `FC(F)(F)C(F)(F)C(F)(F)C(F)(F)C(F)(F)CCI`, “inactive”.
`Cc1ccc(S(=O)(=O)OCC(F)(F)C(F)(F)C(F)(F)C(F)(F)C(F)(F)C(F)F)cc1`: the call was inactive.
With `C=CC(F)(F)C(F)(F)C(F)(F)C(F)(F)C(F)(F)C(F)(F)C(F)(F)C(F)(F)F`, the molecule was called inactive.
With `O=C(O)C(F)(F)C(F)(F)C(F)(F)C(F)(F)F` the entry was “inactive”.
`O=S(=O)(OCCOC(F)(F)F)C(F)(F)F`: the call was inactive.
Regarding `C=C(C)C(=O)OCC(F)(F)C(F)(F)C(F)(F)C(F)(F)C(F)(F)C(F)(F)C(F)(F)F`, the result was inactive.
Regarding `FC(F)(F)C(F)(F)C(F)(F)C(F)(F)C(F)(F)C(F)(F)C(F)(F)Br`, the outcome was inactive.
Take `O=C(O)C(F)(F)C(F)(F)C(F)(F)C(F)(F)C(F)(F)C(F)(F)C(F)(F)C(F)(F)C(F)(F)C(F)(F)C(F)(F)C(F)(F)F`: the molecule was classed as inactive.
On to `FC(F)(F)C(F)(F)C(F)(F)C(F)(F)C(F)(F)C(F)(F)CC1CO1` (stereo not given), for which the call was inactive.
Take `OCCCC(F)(F)C(F)(F)C(F)(F)C(F)(F)C(F)(F)C(F)(F)C(F)(F)F`: the outcome was inactive.
For the molecule `COC(=O)CCC(F)(F)C(F)(F)C(F)(F)C(F)(F)F`, the molecule was called inactive.
Consider `C=C(C)C(=O)OCCC(F)(F)C(F)(F)C(F)(F)C(F)(F)C(F)(C(F)(F)F)C(F)(F)F`, for which the call was inactive.
On to `FC(F)(F)C(F)(F)C(F)(F)C(F)(F)C(F)(F)C(F)(F)C(F)(F)I`, for which the molecule was called inactive.
As to `OCC(F)(F)C(F)(F)C(F)(F)C(F)(F)C(F)(F)C(F)F`, the molecule was classed as inactive.
Turning to `FC(F)(F)C(F)(F)C(F)(F)C(F)(F)CCI`, the outcome was inactive.
The entry for `FC(F)(F)C(F)(F)C(F)(F)N(C(F)(F)C(F)(F)C(F)(F)F)C(F)(F)C(F)(F)C(F)(F)F` is “inactive”; for `CCO[Si](CCC(F)(F)C(F)(F)C(F)(F)C(F)(F)C(F)(F)C(F)(F)F)(OCC)OCC` it is “inactive”.
Consider `FC(F)(F)C(F)(F)CNCC(F)(F)C(F)(F)F`, for which the outcome was inactive.
